{"source": "the supplement of paper PMC11001985", "note": "Unmarked numbers belong to inactive results.", "data": [{"compound": "C#CCNC(=O)CCSSCCC(=O)NCCc1ccc(C=O)c(C=O)c1", "experiment": "lysine labeling ratio R10:1 (500 µM / 50 µM probe), SILAC-ABPP in living cells; higher = lower intrinsic lysine reactivity toward the probe, active = 2 or less", "conditions": "HeLa; probe concentrations 500 vs 50 µM", "procedure,_shortened": "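In PBS at room temperature, living HeLa cells grown with SILAC light or heavy labels were treated with 50 µM or 500 µM of an alkyne-tagged, disulfide-linked lysine probe, with label swaps in both directions. Analysis was by LC-MS/MS on a TIMS-TOF Pro after click to biotin-azide, neutravidin capture and DTT release. For each lysine, R is the median across forward and reverse replicates of the filtered median high-probe/low-probe MS1 peptide ratio, capped at 20.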", "values": [{"target": "PTGFRN (lysine site: K579) (UniProt Q9P2B2)", "lysine labeling ratio R10:1": 2.67}, {"target": "PGAM1 (lysine site: K39) (UniProt P18669)", "lysine labeling ratio R10:1": 3.67}, {"target": "SPTBN1 (lysine site: K1878) (UniProt Q01082)", "sequence (Q01082 whole entry)": "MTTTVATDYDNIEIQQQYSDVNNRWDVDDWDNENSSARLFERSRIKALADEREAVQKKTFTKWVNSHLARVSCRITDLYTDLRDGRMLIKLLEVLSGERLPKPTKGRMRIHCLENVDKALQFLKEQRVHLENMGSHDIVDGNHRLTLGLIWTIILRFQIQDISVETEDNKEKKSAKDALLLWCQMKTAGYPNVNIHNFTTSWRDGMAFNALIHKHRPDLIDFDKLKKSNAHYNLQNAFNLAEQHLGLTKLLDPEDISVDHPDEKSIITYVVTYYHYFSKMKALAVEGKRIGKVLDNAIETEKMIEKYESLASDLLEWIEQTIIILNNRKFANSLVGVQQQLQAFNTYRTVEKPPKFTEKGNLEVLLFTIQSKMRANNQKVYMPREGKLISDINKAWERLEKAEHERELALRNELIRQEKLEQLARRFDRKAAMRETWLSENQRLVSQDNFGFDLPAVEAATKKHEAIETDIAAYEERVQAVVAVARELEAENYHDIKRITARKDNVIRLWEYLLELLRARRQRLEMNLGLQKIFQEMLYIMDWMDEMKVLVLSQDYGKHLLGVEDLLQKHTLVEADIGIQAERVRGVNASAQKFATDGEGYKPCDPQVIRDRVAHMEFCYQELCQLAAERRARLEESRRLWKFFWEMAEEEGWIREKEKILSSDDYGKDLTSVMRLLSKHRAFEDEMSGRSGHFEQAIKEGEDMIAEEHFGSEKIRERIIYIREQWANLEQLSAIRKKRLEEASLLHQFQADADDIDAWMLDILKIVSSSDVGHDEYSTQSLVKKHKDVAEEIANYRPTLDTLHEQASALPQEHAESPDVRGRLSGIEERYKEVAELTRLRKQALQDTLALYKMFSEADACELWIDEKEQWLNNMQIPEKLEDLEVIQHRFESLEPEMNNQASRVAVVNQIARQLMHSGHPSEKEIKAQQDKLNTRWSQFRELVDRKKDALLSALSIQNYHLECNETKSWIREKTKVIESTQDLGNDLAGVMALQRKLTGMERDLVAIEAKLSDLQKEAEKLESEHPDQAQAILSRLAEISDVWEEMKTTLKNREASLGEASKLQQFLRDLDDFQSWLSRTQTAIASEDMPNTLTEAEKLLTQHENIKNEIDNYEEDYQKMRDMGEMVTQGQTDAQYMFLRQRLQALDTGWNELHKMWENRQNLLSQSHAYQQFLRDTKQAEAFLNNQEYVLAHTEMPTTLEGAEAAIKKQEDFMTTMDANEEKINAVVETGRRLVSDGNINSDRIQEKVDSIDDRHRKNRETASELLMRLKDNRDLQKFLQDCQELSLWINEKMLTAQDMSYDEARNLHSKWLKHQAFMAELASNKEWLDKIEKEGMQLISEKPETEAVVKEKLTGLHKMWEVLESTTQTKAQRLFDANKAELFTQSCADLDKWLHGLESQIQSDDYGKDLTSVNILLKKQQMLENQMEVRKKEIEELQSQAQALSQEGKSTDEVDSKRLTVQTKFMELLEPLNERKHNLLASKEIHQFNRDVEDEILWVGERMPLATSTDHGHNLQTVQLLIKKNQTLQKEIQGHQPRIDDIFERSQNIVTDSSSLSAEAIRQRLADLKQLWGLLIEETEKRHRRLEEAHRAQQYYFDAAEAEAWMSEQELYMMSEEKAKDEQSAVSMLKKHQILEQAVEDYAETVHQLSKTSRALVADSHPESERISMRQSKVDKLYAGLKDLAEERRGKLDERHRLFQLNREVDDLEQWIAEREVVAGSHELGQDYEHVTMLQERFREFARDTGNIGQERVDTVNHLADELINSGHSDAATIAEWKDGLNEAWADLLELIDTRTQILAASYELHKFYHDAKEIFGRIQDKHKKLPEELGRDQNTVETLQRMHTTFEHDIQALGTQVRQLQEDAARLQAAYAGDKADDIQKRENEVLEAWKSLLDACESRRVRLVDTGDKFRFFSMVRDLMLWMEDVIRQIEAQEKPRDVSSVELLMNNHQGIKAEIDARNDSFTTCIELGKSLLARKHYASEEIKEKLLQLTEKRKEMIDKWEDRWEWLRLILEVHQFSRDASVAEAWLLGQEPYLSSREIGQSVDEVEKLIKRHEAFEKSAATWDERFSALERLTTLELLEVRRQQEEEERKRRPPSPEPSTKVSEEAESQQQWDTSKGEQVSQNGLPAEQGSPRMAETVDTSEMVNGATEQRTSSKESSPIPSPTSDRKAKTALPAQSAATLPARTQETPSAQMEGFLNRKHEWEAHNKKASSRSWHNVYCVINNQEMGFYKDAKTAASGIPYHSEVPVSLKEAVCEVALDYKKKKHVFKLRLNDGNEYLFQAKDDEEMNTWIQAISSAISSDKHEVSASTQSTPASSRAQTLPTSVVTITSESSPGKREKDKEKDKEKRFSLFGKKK", "lysine labeling ratio R10:1": 4.5}, {"target": "CD97 (lysine site: K483) (UniProt P48960)", "lysine labeling ratio R10:1": 5.15}, {"target": "UniProt P83731 (lysine site: K97)", "lysine labeling ratio R10:1": "1.9 (active)"}, {"target": "RPL35A (lysine site: K45) (UniProt P18077)", "lysine labeling ratio R10:1": "1.38 (active)"}, {"target": "SPTBN2 (lysine site: K1874) (UniProt O15020)", "lysine labeling ratio R10:1": 5.9}, {"target": "NECTIN3 (lysine site: K301) (UniProt Q9NQS3)", "lysine labeling ratio R10:1": "1.83 (active)"}, {"target": "ITGB1 (lysine site: K73) (UniProt P05556)", "lysine labeling ratio R10:1": 2.27}, {"target": "UniProt P46781 (lysine site: K30)", "lysine labeling ratio R10:1": "1.01 (active)"}, {"target": "UniProt P0C0S5 (lysine site: K14)", "sequence (P0C0S5 whole entry)": "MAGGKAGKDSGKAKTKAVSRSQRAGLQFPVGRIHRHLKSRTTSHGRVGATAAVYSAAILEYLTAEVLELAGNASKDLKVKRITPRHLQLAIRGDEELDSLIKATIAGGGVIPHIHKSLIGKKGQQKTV", "lysine labeling ratio R10:1": "1.12 (active)"}, {"target": "CKAP4 (lysine site: K223) (UniProt Q07065)", "lysine labeling ratio R10:1": 2.5}, {"target": "MYH9 (lysine site: K760) (UniProt P35579)", "lysine labeling ratio R10:1": 3.31}, {"target": "ANKH (lysine site: K127) (UniProt Q9HCJ1)", "lysine labeling ratio R10:1": "0.684 (active)"}, {"target": "PDIA3 (lysine site: K129) (UniProt P30101)", "lysine labeling ratio R10:1": "1.94 (active)"}, {"target": "UniProt Q15149 (lysine site: K2350)", "lysine labeling ratio R10:1": 4.82}, {"target": "ACSL4 (lysine site: K702) (UniProt O60488)", "lysine labeling ratio R10:1": 2.14}, {"target": "FN1 (lysine site: K1050) (UniProt P02751)", "lysine labeling ratio R10:1": "1.47 (active)"}, {"target": "HSPA9 (lysine site: K76) (UniProt P38646)", "lysine labeling ratio R10:1": 3.36}, {"target": "SEMA3C (lysine site: K613) (UniProt Q99985)", "sequence (Q99985 whole entry)": "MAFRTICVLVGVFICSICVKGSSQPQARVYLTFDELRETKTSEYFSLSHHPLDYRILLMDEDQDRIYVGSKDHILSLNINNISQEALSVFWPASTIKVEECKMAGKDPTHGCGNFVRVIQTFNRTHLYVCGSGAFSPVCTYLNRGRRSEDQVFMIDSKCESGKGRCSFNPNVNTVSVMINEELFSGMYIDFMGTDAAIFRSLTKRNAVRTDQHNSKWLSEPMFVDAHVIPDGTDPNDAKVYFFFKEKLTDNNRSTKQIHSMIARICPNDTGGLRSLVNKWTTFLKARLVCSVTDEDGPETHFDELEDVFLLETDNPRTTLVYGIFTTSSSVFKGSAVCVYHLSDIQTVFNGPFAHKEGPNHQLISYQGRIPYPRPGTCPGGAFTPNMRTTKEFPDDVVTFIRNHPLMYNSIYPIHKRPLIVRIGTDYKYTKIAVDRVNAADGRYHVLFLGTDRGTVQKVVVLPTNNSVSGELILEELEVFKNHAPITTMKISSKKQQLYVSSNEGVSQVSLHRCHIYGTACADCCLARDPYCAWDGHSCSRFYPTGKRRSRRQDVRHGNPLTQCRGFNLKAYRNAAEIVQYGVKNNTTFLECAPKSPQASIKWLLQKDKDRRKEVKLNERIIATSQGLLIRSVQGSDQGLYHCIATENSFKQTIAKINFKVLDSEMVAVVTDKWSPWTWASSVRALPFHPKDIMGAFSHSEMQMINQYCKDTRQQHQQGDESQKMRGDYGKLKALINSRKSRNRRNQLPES", "lysine labeling ratio R10:1": 5.77}, {"target": "LAMC1 (lysine site: K1329) (UniProt P11047)", "lysine labeling ratio R10:1": "1.2 (active)"}, {"target": "ENO1 (lysine site: K126) (UniProt P06733)", "lysine labeling ratio R10:1": 3.29}, {"target": "RDX (lysine site: K520) (UniProt P35241)", "lysine labeling ratio R10:1": "1.76 (active)"}, {"target": "PLXNB2 (lysine site: K1121) (UniProt O15031)", "sequence (O15031 whole entry)": "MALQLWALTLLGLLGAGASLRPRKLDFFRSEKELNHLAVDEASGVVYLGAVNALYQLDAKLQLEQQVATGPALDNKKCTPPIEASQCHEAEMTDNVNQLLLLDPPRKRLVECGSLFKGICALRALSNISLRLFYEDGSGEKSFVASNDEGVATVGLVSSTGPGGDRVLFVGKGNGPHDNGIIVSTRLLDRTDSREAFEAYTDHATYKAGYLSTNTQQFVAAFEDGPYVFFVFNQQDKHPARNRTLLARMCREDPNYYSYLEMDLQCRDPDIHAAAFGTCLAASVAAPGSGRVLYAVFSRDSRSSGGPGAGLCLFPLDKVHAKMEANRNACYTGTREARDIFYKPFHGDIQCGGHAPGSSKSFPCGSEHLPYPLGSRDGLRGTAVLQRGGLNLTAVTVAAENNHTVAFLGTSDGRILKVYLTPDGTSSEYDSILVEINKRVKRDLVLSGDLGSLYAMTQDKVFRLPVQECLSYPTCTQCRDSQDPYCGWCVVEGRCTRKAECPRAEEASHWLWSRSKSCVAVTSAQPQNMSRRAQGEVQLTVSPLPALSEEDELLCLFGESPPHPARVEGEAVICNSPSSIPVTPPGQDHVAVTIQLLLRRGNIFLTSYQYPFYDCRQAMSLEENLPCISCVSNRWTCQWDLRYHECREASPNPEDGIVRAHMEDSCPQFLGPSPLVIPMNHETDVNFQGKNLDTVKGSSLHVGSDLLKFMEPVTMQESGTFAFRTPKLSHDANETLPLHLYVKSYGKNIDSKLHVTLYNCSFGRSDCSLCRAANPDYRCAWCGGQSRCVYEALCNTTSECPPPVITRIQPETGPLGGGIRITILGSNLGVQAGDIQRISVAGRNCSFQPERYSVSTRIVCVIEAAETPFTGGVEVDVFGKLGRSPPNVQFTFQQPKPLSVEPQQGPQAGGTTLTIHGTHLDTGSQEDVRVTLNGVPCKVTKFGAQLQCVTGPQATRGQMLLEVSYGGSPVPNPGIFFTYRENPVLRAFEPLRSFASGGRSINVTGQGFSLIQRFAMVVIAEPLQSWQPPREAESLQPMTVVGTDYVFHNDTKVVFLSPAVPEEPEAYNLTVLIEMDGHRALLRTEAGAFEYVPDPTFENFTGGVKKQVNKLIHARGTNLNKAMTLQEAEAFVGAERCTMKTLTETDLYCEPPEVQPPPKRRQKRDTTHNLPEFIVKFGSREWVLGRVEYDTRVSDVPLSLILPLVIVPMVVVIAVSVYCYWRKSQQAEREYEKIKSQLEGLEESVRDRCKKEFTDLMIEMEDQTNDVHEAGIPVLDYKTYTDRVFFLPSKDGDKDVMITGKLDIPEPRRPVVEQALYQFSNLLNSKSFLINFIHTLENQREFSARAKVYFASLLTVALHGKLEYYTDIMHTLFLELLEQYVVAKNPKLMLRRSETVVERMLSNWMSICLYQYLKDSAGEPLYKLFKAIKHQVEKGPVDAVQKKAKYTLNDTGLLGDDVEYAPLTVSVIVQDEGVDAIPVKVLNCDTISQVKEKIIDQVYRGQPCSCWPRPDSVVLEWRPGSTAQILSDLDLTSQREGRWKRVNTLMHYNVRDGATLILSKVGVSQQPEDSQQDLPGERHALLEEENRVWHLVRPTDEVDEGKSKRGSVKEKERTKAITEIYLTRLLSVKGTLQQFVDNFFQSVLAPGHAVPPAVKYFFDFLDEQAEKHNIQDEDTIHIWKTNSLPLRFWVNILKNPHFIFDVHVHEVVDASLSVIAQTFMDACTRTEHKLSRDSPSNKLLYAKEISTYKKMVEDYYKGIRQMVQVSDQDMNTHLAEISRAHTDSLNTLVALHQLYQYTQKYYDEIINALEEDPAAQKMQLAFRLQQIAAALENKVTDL", "lysine labeling ratio R10:1": "0.81 (active)"}, {"target": "RBMX (lysine site: K63) (UniProt P38159)", "lysine labeling ratio R10:1": "1.66 (active)"}, {"target": "LRP1 (lysine site: K3803) (UniProt Q07954)", "lysine labeling ratio R10:1": 3.09}, {"target": "UniProt P05787 (lysine site: K295)", "lysine labeling ratio R10:1": 11.9}, {"target": "EEF2 (lysine site: K498) (UniProt P13639)", "lysine labeling ratio R10:1": 3.9}, {"target": "CCT6A (lysine site: K388) (UniProt P40227)", "lysine labeling ratio R10:1": "1.46 (active)"}, {"target": "DSG2 (lysine site: K254) (UniProt Q14126)", "lysine labeling ratio R10:1": 8.19}, {"target": "GPI (lysine site: K89) (UniProt P06744)", "lysine labeling ratio R10:1": "1.12 (active)"}, {"target": "UniProt P62273 (lysine site: K13)", "lysine labeling ratio R10:1": "1.45 (active)"}, {"target": "SPTAN1 (lysine site: K190) (UniProt Q13813)", "lysine labeling ratio R10:1": 4.11}, {"target": "HSPD1 (lysine site: K369) (UniProt P10809)", "lysine labeling ratio R10:1": 2.45}, {"target": "PLXNB2 (lysine site: K322) (UniProt O15031)", "lysine labeling ratio R10:1": "0.663 (active)"}, {"target": "CACNA2D1 (lysine site: K649) (UniProt P54289)", "lysine labeling ratio R10:1": 10.1}, {"target": "ANP32B (lysine site: K68) (UniProt Q92688)", "lysine labeling ratio R10:1": "1.78 (active)"}, {"target": "UniProt Q8WXI7 (lysine site: K13714)", "lysine labeling ratio R10:1": 7.68}, {"target": "UniProt Q15149 (lysine site: K4513)", "lysine labeling ratio R10:1": "1.42 (active)"}, {"target": "HSP90B1 (lysine site: K683) (UniProt P14625)", "lysine labeling ratio R10:1": 4.36}]}]}
